Anesthetic bind = binds horse apoferritin like a general anesthetic | AID 485281 | P02791 | Potency, µM (top dose mostly 77.5 µM), actives largely listed as inhibitors | 350,000 compounds, 0.074% hits | apoferritin/1-aminoanthracene competitive binding, fluorescence; further: nearly all actives have a fitted effect of over 20% in size
Target sequence (P02791 2-175 limits assumed): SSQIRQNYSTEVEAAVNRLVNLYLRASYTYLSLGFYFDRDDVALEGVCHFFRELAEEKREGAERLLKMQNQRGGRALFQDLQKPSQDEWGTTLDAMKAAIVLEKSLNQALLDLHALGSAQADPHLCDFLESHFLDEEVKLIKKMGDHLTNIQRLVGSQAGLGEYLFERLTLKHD
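Read-out: endpoint 1-AMA fluorescence, excitation 380 nm and emission 535 nm, after compounds sit 10 min at room temperature with 10 uM horse-spleen apoferritin in 50% saturated 1-AMA/PBS. Values come from four-parameter Hill fits.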
IDH1 R132H inh = inhibitors of human mutant IDH1 R132H. O75874. IDH1-R132H enzyme, NADPH consumption, diaphorase/resazurin fluorescence. Potency, µM (titrated, usually from 76.6 µM), actives largely listed as inhibitors. 390,000 compounds, 0.093% hits. AID 602179; further: nearly all actives have a fitted effect of over 65% in size
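IDH1-R132H (0.5 ug/mL) preincubated 30 min with compound, then NADPH (0.016 mM) and alpha-KG (2 mM) added; 80 min at RT, pH 7.5. Remaining NADPH coupled via diaphorase/resazurin to fluorescence (540/590 nm); concentration-response curves normalized to no-enzyme control.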
PKM2 activator = activators of human pyruvate kinase M2. purified PKM2, Kinase-Glo ATP luminescence, activation; response scale: 0% is enzyme alone, no compound. Potency, µM (highest dose often 57.5 µM), actives largely listed as activators. 260,000 compounds, 0.34% hits. AID 1631; further: nearly all actives have a fitted effect of over 55% in size
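ATP formation by purified human PK-M2, quantified via coupled luciferase luminescence after 1 h at room temperature with 0.1 mM ADP and 0.5 mM PEP final.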
TrxR1 substrate = rat thioredoxin reductase 1 substrate activity. O89049. Potency, µM (series often up to 114 µM). 390,000 compounds, 0.01% hits. purified TrxR1 substrate turnover, NADPH consumption readout. AID 588456; further: nearly all actives have a fitted effect of over 50% in size
Target sequence (O89049 whole entry, looked up): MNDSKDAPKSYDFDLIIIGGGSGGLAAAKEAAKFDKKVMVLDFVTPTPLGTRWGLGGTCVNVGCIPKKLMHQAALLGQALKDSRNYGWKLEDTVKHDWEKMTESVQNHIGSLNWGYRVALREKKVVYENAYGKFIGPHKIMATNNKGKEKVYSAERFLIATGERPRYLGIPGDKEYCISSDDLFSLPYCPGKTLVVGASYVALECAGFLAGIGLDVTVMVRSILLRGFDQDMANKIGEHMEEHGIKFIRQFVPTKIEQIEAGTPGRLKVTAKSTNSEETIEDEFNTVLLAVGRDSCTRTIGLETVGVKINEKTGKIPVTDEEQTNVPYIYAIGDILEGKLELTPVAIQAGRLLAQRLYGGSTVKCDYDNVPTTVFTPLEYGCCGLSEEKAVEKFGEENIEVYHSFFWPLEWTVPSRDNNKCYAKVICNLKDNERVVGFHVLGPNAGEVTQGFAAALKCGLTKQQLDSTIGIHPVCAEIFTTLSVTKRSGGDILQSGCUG
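Rat TrxR1, dispensed at 90 nM, was prereduced with 400 uM NADPH (final) for 5 min at ~22 deg C, then incubated with compound 15 min before 400 uM selenite. A first-read NADPH fluorescence drop versus no-compound background flagged substrates.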
rTrxR1 inhibitor = blocks rat thioredoxin reductase 1 | 390,000 compounds, 1% hits | recombinant rTrxR1, NADPH fluorescence consumption, selenite substrate | AID 588453 | Potency, µM (highest dose often 114 µM), most hits filed as inhibitors; further: nearly all actives have a fitted effect of over 65% in size
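Rat TrxR1 (90 nM in the dispensed reagent) was pre-reduced with 400 uM NADPH for 5 min at room temperature, then incubated with compound for 15 min. After 400 uM selenite was added, NADPH fluorescence (Ex 340/Em 450 nm) was followed for 8 min.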
GALK inhibitor = inhibitors of human galactokinase. P51570. Purified GALK, Kinase-Glo residual ATP luminescence. Potency, µM (top dose mostly 57.5 µM), actives largely listed as inhibitors. 270,000 compounds, 0.007% hits. AID 1868
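Luminescence from leftover ATP (Ultra-Glo luciferase/luciferin) served as read-out after a 1 h room-temperature reaction of 5 nM GALK with 35 uM ATP and 100 uM galactose.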
Hits are given with their value; - = inactive; ? = inconclusive; . = not tested or not shown; [ ] = another dose, or the depositor's remark. Hits are enriched below; roughly 1.3% of the tested compounds scored in any of these assays. The call rests on the fitted dose curve; in most records, active means well fitted curve in the direction sought with a large enough effect; inconclusive means small, poorly fitted or top-dose-only effect, or another doubt; inactive means no such curve, though single readings can be large; an effect the other way counts as inactive or inconclusive.

SMILES	Anesthetic bind	IDH1 R132H inh	PKM2 activator	TrxR1 substrate	rTrxR1 inhibitor	GALK inhibitor
C=CCc1ccccc1OCCSc1nc(-c2ccccc2F)nc2cc(=O)[nH]n12	-	-	.	-	-	.
CN(C)c1ccc(N=Cc2cccc3ccccc23)cc1	.	.	.	-	?	.
CCOC(=O)c1cc2c(=O)n3ccccc3nc2n(Cc2ccco2)c1=NC(=O)c1cccc(Br)c1	-	-	.	-	4µM	.
Cc1ccc(-c2nc(S(=O)(=O)c3ccc(C)cc3)c(N3CCN(c4ccccc4)CC3)o2)cc1	-	-	.	-	-	.
CN(C)c1ccc(C=Nc2cnc3ccccc3c2)cc1	.	.	.	-	-[0.0914 µM]	.
O=C(N/N=C/c1ccc(-c2ccccc2[N+](=O)[O-])o1)c1cccnc1	-	-	-	-	50.1µM	-
O=C(NC(=S)NCc1ccccc1)c1ccccc1	-	-	-	-	?	-
CC(=O)Nc1sc(N/N=C/c2ccc(C)cc2)nc1-c1ccc(C)cc1	-	-	7.08µM	-	-	-
CC1(c2nnc(Cc3ccccc3)o2)CC(c2ccc(C#N)cc2)=NO1 (configuration not stated)	.	-	.	-	15.8µM	.
CN(C)Cc1c(O)ccc2c1O/C(=C\C=C\c1ccccc1)C2=O	-	-	-	-	79µM	-
O=C1OCc2cc(NS(=O)(=O)c3cccs3)ccc21	-	-	?	-	-	-
O=C(CSc1ccc(-c2nc3ccccc3[nH]2)cn1)N1CCN(C(=O)c2ccco2)CC1	-	-	-	-	1.41µM	-
NC(=O)c1ccc(NC(=O)COC(=O)/C=C/c2ccc(Br)o2)cc1	.	-	.	-	45µM	.
CCOC(=O)c1ccc(-n2c(N)c(C(=O)NCc3ccco3)sc2=S)cc1	-	-	?	-	-	-
O=C(CCSc1ccccn1)c1ccccc1	-	-	-	-	2µM	-
CCN(C(=O)COC(=O)/C=C/c1ccco1)c1c(N)n(Cc2ccccc2)c(=O)[nH]c1=O	.	-	.	-	50µM	.
Cn1c(=O)c2[nH]c(-c3ccccc3Cl)c(O)c2n(C)c1=O	-	-	?	-	-	-
COc1cc(/C=C2\C(=O)ON=C2c2ccccc2)cc(Br)c1O	-	-	.	-	11µM	?
Cc1c(C#N)c(=O)c(-[n+]2ccccc2)c([S-])n1-c1ccc(Cl)cc1	-	-	-	-	50.1µM	-
COc1cc(NC(=O)COc2ccc(-n3ccnc3)cc2)cc(OC)c1	-	-	-	-	-	-
COc1ccc(C)cc1NC(=O)C(=O)NCC(c1cccnc1)N1CCN(c2ccccc2F)CC1 (configuration not stated)	-	-	.	-	-	.
Cc1nc(-n2nc(C)c(Cc3ccc(Cl)cc3)c2C)sc1C(=O)N1CCC(C)CC1	-	-	.	-	-	.
Cc1ccc(C(=O)CC2(O)C(=O)N(Cc3ccc4c(c3)OCO4)c3ccccc32)cc1 (configuration not stated)	14µM	-	-	-	-	-
CS(=O)(=O)c1ncc(Cl)c(C(=O)Nc2ccc(OC(F)F)cc2)n1	-	-	-	-	40µM	-
Nc1cccc2c(=O)[nH]ccc12	-	.	.	.	.	.
SMILES	Anesthetic bind	IDH1 R132H inh	PKM2 activator	TrxR1 substrate	rTrxR1 inhibitor	GALK inhibitor
COc1ccc(NS(=O)(=O)c2cc(Br)cc3c2N(C(=O)C2CC2)CC3)cc1OC	-	-	.	-	-	.
Cc1ccn(S(=O)(=O)c2ccc3oc(=O)ccc3c2)n1	-	-	10µM	-	-	-
CCOC(=O)CNc1nnc(SCC(=O)OCC)[nH]c1=O	-	-	-	-	10µM	-
c1ccc(-c2onc(-c3ccco3)c2-c2ccc3c(c2)OCO3)cc1	-	-	-	-	50µM	.
CCCC(=O)Nc1nnc(SCc2cc(=O)n3ccccc3n2)s1	-	-	.	-	-	.
O=C(c1nnsc1S(=O)c1ccc(Cl)cc1)N1CCOCC1 (configuration not stated)	-	-	.	-	3.5µM	-
CCOC(=O)N1CCN(CCC(=O)c2ccc(Br)cc2)CC1	-	-	.	-	1µM	.
CN1CCN(C(c2ccc(Br)cc2)c2cc(Cl)c3cccnc3c2O)CC1 (configuration not stated)	-	-	-	-	8.9µM	-
CCOC(=O)CCCC(=O)N1CCN(/[N+]([O-])=N/Oc2ccc([N+](=O)[O-])cc2[N+](=O)[O-])CC1	.	.	.	-	16µM	.
Cc1ccccc1N/C(=C(/C(Cl)=C(Cl)Cl)[N+](=O)[O-])n1nnc2ccccc21	-	-	-	-	10µM	-
Cc1ccc(Nc2c3c(nc4nncn24)CCC3)cc1	-	.	.	-	-	.
CCc1ccc(NC(=O)CSc2nc(-c3ccccc3)no2)cc1	-	-	.	-	-	.
Cc1[nH]nc2c1C(Cc1ccccc1)C(C#N)=C(N)O2 (configuration not stated)	-	-	-	-	25.1µM	-
CCOc1ccc(C2C(=O)N(C3CCCCCC3)CC(=O)N2CCC2=CCCCC2)cc1OC (configuration not stated)	-	-	.	-	-	.
CC(C)(C)c1cc(C(=O)N/N=C/c2ccc(-c3ccccc3[N+](=O)[O-])o2)n[nH]1	-	-	.	-	?	-
COC(=O)N/N=C/c1ccc(-c2cccc(Cl)c2)o1	-	-	-	-	-	-
COc1ccc(C(=O)N/N=C/c2sc(=O)n(Cc3cccc(C(=O)O)c3)c2Cl)cc1	-	-	-	-	79µM	.
O=C(NC(=S)Nc1ccc(Cl)c(C(=O)O)c1)c1ccc(OCc2ccccc2)cc1	?	-	-	-	-	-
COc1ccc(-c2noc(N3CCC(C(=O)Nc4ccc(C)c(F)c4)CC3)n2)cc1OC	-	-	.	-	-	.
O=C1c2ccccc2C(=O)N1c1nc(-c2ccc(F)cc2)cs1	.	.	.	-[0.0914 µM]	-[0.0914 µM]	.
O=C(/C=C/c1ccco1)NCC1CCCO1 (configuration not stated)	-	-	-	-	28.2µM	-
Cc1cccc(OC(=O)c2cccnc2)c1C	?	-	-	-	-	-
COC(=O)N1C(=O)[C@@](c2ccccc2)(C2CCCCC2)N1C(=O)OC	-	-	-	-	45µM	.
CC(C)NC1=C(Cl)C(=O)c2ccccc2C1=O	?	-	-	-	?	-
O=C(C[N+]12CN3CN(CN(C3)C1)C2)c1ccc(I)cc1	.	.	.	-	-	.
COc1cc(Nc2ccc(S(N)(=O)=O)cc2)c([N+](=O)[O-])nc1[N+](=O)[O-]	-	-	-	-	3.2µM	-
CCN(Cc1ccccc1)C(=O)CN1C(=O)COc2ccc(S(=O)(=O)N(CC)CC)cc21	-	-	.	-	-	.
CCOc1cc(/C=N\Nc2nc(-c3ccc(C)cc3)c(NC(C)=O)s2)ccc1O	-	-	?	-	-	-
COc1ccc(C(NC(=O)/C=C\c2ccco2)c2ccc(OC)c(OC)c2)cc1 (configuration not stated)	?	-	-	-	8.91µM	-

Assay outcomes: PubChem BioAssay, National Center for Advancing Translational Sciences (NCATS)
